Assay results taken from the supplement of paper PMC10646978.
± gives the standard deviation.

Key:
Conditions in all cases: modulator concentration 10 µM
[1] = test system: RAW-Dual (murine macrophage reporter line); assay: NF-kB reporter (SEAP) activity fold change vs agonist alone; higher = enhanced NF-kB activity
Method in brief: (§1)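 In 384-well plates holding 50 000 RAW-Dual murine macrophage reporter cells per well, compound at 10 μM final was pre-incubated for 1 hour at 37 °C, after which a PRR agonist was added overnight. Supernatant SEAP read with QUANTI-Blue at 620 nm absorbance reported NF-κB, and Lucia luciferase read with QUANTI-Luc luminescence reported IRF. Fold change values come from dividing each reporter signal by the mean of agonist-only control wells on the same plate, averaged over replicate plates with propagated errors.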

[2] = test system: RAW-Dual (murine macrophage reporter line); assay: IRF reporter (Lucia luciferase) activity fold change vs agonist alone; higher = enhanced IRF activity
Method in brief: as §1

[3] = test system: RAW-Dual (murine macrophage reporter line); assay: viability score (confluency relative to resting cells, overnight) (fraction); higher = more viable, active = viable (0.7 or more)
Method in brief: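 A compound met the cutoff when both of two confluency masks exceeded 70% of resting cells. Those masks were made with IncuCyte software from IncuCyte images of RAW-Dual macrophages treated overnight at 10 μM final. This is the basis of the viability score, which is confluency relative to resting cells.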

[4] = agonist: CpG ODN 1826 0.5 ug/mL

| SMILES | NF-kB reporter [1, 4] | NF-kB reporter ([1]; agonist: LPS 0.1 ug/mL) | NF-kB reporter ([1]; agonist: MPLA […]) | IRF reporter ([2]; agonist: 3'3'-cGAMP 10 ug/mL) | IRF reporter ([2]; agonist: LPS 0.1 ug/mL) | IRF reporter ([2]; agonist: MPLA […]) | viability score [3] |
| --- | --- | --- | --- | --- | --- | --- | --- |
| Oc1nc(O)nc(N(c2ccccc2)c2ccccc2)n1 | 1.18 ± 0.095 | 1.02 ± 0.098 | 1.02 ± 0.09 | 1 ± 0.13 | 1.09 ± 0.15 | 1.08 ± 0.29 | 1 (active) |
| CCCCC(=O)N(Cc1ccc(-c2ccccc2-c2nn[nH]n2)cc1)C(C(=O)O)C(C)C (stereo not drawn) | 1.12 ± 0.27 | 0.965 ± 0.081 | 1.02 ± 0.082 | 0.71 ± 0.055 | 1.03 ± 0.14 | 1.04 ± 0.2 | 1 (active) |
| Nc1nc(=O)n([C@@H]2CS[C@H](CO)O2)cc1F | 1.59 ± 0.24 | 1.3 ± 0.46 | 1.21 ± 0.073 | 0.62 ± 0.15 | 0.98 ± 0.22 | 0.836 ± 0.21 | 1 (active) |
| Cc1sccc1-c1csc(Nc2cccnc2)n1.Cl | 0.603 ± 0.028 | 0.918 ± 0.075 | 1.16 ± 0.21 | 0.6 ± 0.029 | 1.19 ± 0.23 | 1.62 ± 0.53 | 0.902 (active) |
| CC1(C)CC(=O)C2=C(C1)OC(N)=C(C#N)C2c1ccccc1C(F)(F)F (stereo not drawn) | 1.01 ± 0.073 | 1.09 ± 0.074 | 1.06 ± 0.14 | 0.999 ± 0.059 | 1.22 ± 0.086 | 1.26 ± 0.29 | 0.994 (active) |
| COCCNCCOc1ccccc1C(C)C | 0.767 ± 0.12 | 1.03 ± 0.084 | 0.899 ± 0.069 | 0.895 ± 0.031 | 1.32 ± 0.26 | 1.26 ± 0.18 | 0.554 (inactive) |
| COCC(=O)N1CCC2(CC1)NC(=O)N(Cc1ccc(Cl)cc1)C2=O | 0.764 ± 0.18 | 1.05 ± 0.075 | 1.05 ± 0.091 | 0.995 ± 0.05 | 1.02 ± 0.12 | 1.15 ± 0.28 | 1 (active) |
| CCC(=O)Nc1ccc(S(=O)(=O)N2CCSC(c3ccccc3C)CC2)c(C)c1 (stereo not drawn) | 0.688 ± 0.045 | 0.88 ± 0.11 | 0.937 ± 0.087 | 0.412 ± 0.018 | 0.996 ± 0.085 | 0.988 ± 0.17 | 0.994 (active) |
| CC(=O)N1CCN=C1SCc1cccc(C(F)(F)F)c1 | 0.767 ± 0.06 | 0.698 ± 0.059 | 0.896 ± 0.029 | 0.572 ± 0.035 | 0.912 ± 0.068 | 0.88 ± 0.08 | 0.99 (active) |
| O=S(=O)(Oc1cccc2ccccc12)c1ccc(F)cc1 | 0.832 ± 0.1 | 0.926 ± 0.096 | 1.12 ± 0.1 | 0.789 ± 0.036 | 1.06 ± 0.064 | 1.12 ± 0.096 | 0.999 (active) |
| Cl.O=C(c1ccc(OCCN2CCCCC2)cc1)c1c(-c2ccc(O)cc2)sc2cc(O)ccc12 | 0.106 ± 0.015 | 1.14 ± 0.27 | 2.12 ± 0.12 | 0.55 ± 0.023 | 0.901 ± 0.24 | 1.5 ± 0.18 | 0.254 (inactive) |
| CC/C(=C(\c1ccccc1)c1ccc(OCCN(C)C)cc1)c1ccccc1.O=C(O)CC(O)(CC(=O)O)C(=O)O | 0.808 ± 0.064 | 0.859 ± 0.053 | 1.09 ± 0.11 | 0.963 ± 0.048 | 1.32 ± 0.076 | 1.38 ± 0.12 | 1.02 (active) |
| COc1ccc2c3c([nH]c2c1)C(=O)CCC3 | 1.43 ± 0.11 | 0.785 ± 0.066 | 1.12 ± 0.11 | 0.732 ± 0.067 | 0.561 ± 0.12 | 0.464 ± 0.11 | 0.843 (active) |
| Cc1cc(C)c(NC(=O)COc2ccc(C)cc2C(C)(C)C)c(C)c1 | 0.975 ± 0.13 | 0.975 ± 0.06 | 0.962 ± 0.11 | 0.953 ± 0.029 | 1.14 ± 0.19 | 1.01 ± 0.23 | 1.01 (active) |
